Test in all cases: PBM; 200 nM protein, PBS
Common to all, as to details: dsDNA, one strand shown

In experiment [1] the target is HOXB9 (Homo sapiens, UniProt P17482 171-250, T197M).
In experiment [2] the target is HOXB9 (Homo sapiens, UniProt P17482 171-250).
Experiment [3] deals with HOXB9 (Homo sapiens, UniProt P17482 171-250, R186Q).
The target of experiment [4] is T1, SIX6 (Homo sapiens, UniProt O95475 114-200, L167I).
T1 sequence: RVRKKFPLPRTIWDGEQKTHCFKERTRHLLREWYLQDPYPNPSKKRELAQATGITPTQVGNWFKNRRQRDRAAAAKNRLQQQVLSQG

Experiment [5] concerns the target T2, SIX6 (Homo sapiens, UniProt O95475 114-200, L143V).
T2 sequence: T1 sequence with L30V, I54L

Experiment [6] addresses T3, SIX6 (Homo sapiens, UniProt O95475 114-200, H141N).
T3 sequence: T1 sequence with H28N, I54L

Experiment [7] deals with T4, SIX6 (Homo sapiens, UniProt O95475 114-200, T165P).
T4 sequence: T1 sequence with T52P, I54L

Experiment [8] deals with T5, SIX6 (Homo sapiens, UniProt O95475 114-200, L167M).
T5 sequence: T1 sequence with I54M

Experiment [9] addresses T6, SIX6 (Homo sapiens, UniProt O95475 114-200, L143M).
T6 sequence: T1 sequence with L30M, I54L

Experiment [10] has as its target T7, SIX6 (Homo sapiens, UniProt O95475 114-200, L143I).
T7 sequence: T1 sequence with L30I, I54L

Experiment [11] deals with T8, SIX6 (Homo sapiens, UniProt O95475 114-200, T165G).
T8 sequence: T1 sequence with T52G, I54L

For experiment [12], the target named is HOXA2 (Homo sapiens, UniProt O43364 129-215, R185T).
Experiment [13] deals with T9, SIX6 (Homo sapiens, UniProt O95475 114-200, T139Q).
T9 sequence: T1 sequence with T26Q, I54L

Experiment [14] concerns the target T10, SIX6 (Homo sapiens, UniProt O95475 114-200, T165A).
T10 sequence: T1 sequence with T52A, I54L

Experiment [15] concerns the target HOXA2 (Homo sapiens, UniProt O43364 129-215, R185K).
Experiment [16] deals with T11, SIX6 (Homo sapiens, UniProt O95475 114-200, L167V).
T11 sequence: T1 sequence with I54V

Experiment [17] addresses T12, SIX6 (Homo sapiens, UniProt O95475 114-200).
T12 sequence: T1 sequence with I54L

Experiment [18] concerns the target T13, SIX6 (Homo sapiens, UniProt O95475 114-200, T165I).
T13 sequence: T1 sequence with T52I, I54L

Experiment [19] has as its target HOXA2 (Homo sapiens, UniProt O43364 129-215, Y150S).
For experiment [20], the target named is HOXA2 (Homo sapiens, UniProt O43364 129-215).

Substitutions are numbered along the chain they refer to.

HOXB9 (Homo sapiens, UniProt P17482 171-250, R186Q), sequence (P17482 171-250 R186Q): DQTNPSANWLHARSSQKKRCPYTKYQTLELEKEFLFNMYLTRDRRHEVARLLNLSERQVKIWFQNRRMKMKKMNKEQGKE
HOXB9 (Homo sapiens, UniProt P17482 171-250, T197M), sequence (P17482 171-250 T197M): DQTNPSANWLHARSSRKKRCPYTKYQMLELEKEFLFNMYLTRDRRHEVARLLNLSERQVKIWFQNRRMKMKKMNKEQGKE
HOXB9 (Homo sapiens, UniProt P17482 171-250), sequence (P17482 171-250): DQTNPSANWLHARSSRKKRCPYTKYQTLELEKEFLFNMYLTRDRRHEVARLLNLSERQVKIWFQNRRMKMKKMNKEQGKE
HOXA2 (Homo sapiens, UniProt O43364 129-215), sequence (O43364 129-215): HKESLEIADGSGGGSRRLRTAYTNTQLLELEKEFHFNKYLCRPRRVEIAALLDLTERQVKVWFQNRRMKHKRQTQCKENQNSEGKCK
HOXA2 (Homo sapiens, UniProt O43364 129-215, R185K), sequence (O43364 129-215 R185K): as the sequence (O43364 129-215) above, with R57K counted along it
HOXA2 (Homo sapiens, UniProt O43364 129-215, Y150S), sequence (O43364 129-215 Y150S): as the sequence (O43364 129-215) above, with Y22S counted along it
HOXA2 (Homo sapiens, UniProt O43364 129-215, R185T), sequence (O43364 129-215 R185T): as the sequence (O43364 129-215) above, with R57T counted along it

As to GAGCGCAA, the binding signal with HOXB9 [1] is 8.55 upbm affinity estimate (log intensity, higher = more binding, comparable within an allelic series); with HOXB9 [2], 8.29 upbm affinity estimate (log intensity, higher = more binding, comparable within an allelic series); with HOXB9 [3], 8.48 upbm affinity estimate (log intensity, higher = more binding, comparable within an allelic series).
For the sequence ATTAACAA, in the experiment with HOXB9 [1], the binding signal was 9.96 upbm affinity estimate (log intensity, higher = more binding, comparable within an allelic series).
CCACGTCG: the binding signal was 8.7 upbm affinity estimate (log intensity, higher = more binding, comparable within an allelic series) in the experiment with HOXB9 [1]; 8.53 upbm affinity estimate (log intensity, higher = more binding, comparable within an allelic series) with HOXB9 [2]; 8.57 upbm affinity estimate (log intensity, higher = more binding, comparable within an allelic series) in the experiment with HOXB9 [3].
For AGGAACCC, the binding signal in the experiment with HOXB9 [1] was 8.41 upbm affinity estimate (log intensity, higher = more binding, comparable within an allelic series); in the experiment with HOXB9 [2], 8.22 upbm affinity estimate (log intensity, higher = more binding, comparable within an allelic series); in the experiment with HOXB9 [3] it was 8.24 upbm affinity estimate (log intensity, higher = more binding, comparable within an allelic series).
As for CAGATCGG, the binding signal is 8.72 upbm affinity estimate (log intensity, higher = more binding, comparable within an allelic series) with HOXB9 [1]; 8.44 upbm affinity estimate (log intensity, higher = more binding, comparable within an allelic series) with HOXB9 [2]; 8.55 upbm affinity estimate (log intensity, higher = more binding, comparable within an allelic series) in the experiment with HOXB9 [3].
As for CCCGCGAG, the binding signal is 8.58 upbm affinity estimate (log intensity, higher = more binding, comparable within an allelic series) in the experiment with HOXB9 [1]; 8.45 upbm affinity estimate (log intensity, higher = more binding, comparable within an allelic series) with HOXB9 [2]; 8.39 upbm affinity estimate (log intensity, higher = more binding, comparable within an allelic series) in the experiment with HOXB9 [3].
As to GACATAAA, the binding signal is 9.74 upbm affinity estimate (log intensity, higher = more binding, comparable within an allelic series) with HOXB9 [1]; 11.7 upbm affinity estimate (log intensity, higher = more binding, comparable within an allelic series) with HOXB9 [2]; 11.3 upbm affinity estimate (log intensity, higher = more binding, comparable within an allelic series) in the experiment with HOXB9 [3].
AGACGCGG: the binding signal with HOXB9 [1] was 8.63 upbm affinity estimate (log intensity, higher = more binding, comparable within an allelic series); with HOXB9 [2], 8.58 upbm affinity estimate (log intensity, higher = more binding, comparable within an allelic series); with HOXB9 [3], 8.55 upbm affinity estimate (log intensity, higher = more binding, comparable within an allelic series).
Consider GCCGGGCC, for which the binding signal with HOXB9 [1] is 8.36 upbm affinity estimate (log intensity, higher = more binding, comparable within an allelic series); in the experiment with HOXB9 [2], 8.42 upbm affinity estimate (log intensity, higher = more binding, comparable within an allelic series); with HOXB9 [3], 8.41 upbm affinity estimate (log intensity, higher = more binding, comparable within an allelic series).
For the sequence CTCCCGCC, the binding signal with HOXB9 [1] is 8.4 upbm affinity estimate (log intensity, higher = more binding, comparable within an allelic series); in the experiment with HOXB9 [2], 8.4 upbm affinity estimate (log intensity, higher = more binding, comparable within an allelic series); in the experiment with HOXB9 [3], 8.4 upbm affinity estimate (log intensity, higher = more binding, comparable within an allelic series).
In the case of CCCCGGAC, the binding signal was 8.48 upbm affinity estimate (log intensity, higher = more binding, comparable within an allelic series) with HOXB9 [1]; 8.48 upbm affinity estimate (log intensity, higher = more binding, comparable within an allelic series) with HOXB9 [2]; 8.49 upbm affinity estimate (log intensity, higher = more binding, comparable within an allelic series) in the experiment with HOXB9 [3].
Regarding GGCTCCGA, the binding signal with HOXB9 [1] was 8.49 upbm affinity estimate (log intensity, higher = more binding, comparable within an allelic series); in the experiment with HOXB9 [2] it was 8.4 upbm affinity estimate (log intensity, higher = more binding, comparable within an allelic series); in the experiment with HOXB9 [3], 8.41 upbm affinity estimate (log intensity, higher = more binding, comparable within an allelic series).
For the sequence GGAGCTAC, the binding signal with HOXB9 [1] was 8.61 upbm affinity estimate (log intensity, higher = more binding, comparable within an allelic series); with HOXB9 [2], 8.26 upbm affinity estimate (log intensity, higher = more binding, comparable within an allelic series); with HOXB9 [3], 8.53 upbm affinity estimate (log intensity, higher = more binding, comparable within an allelic series).
As to GCCACTCC, the binding signal with HOXB9 [1] was 8.73 upbm affinity estimate (log intensity, higher = more binding, comparable within an allelic series); with HOXB9 [2], 8.79 upbm affinity estimate (log intensity, higher = more binding, comparable within an allelic series); with HOXB9 [3], 8.8 upbm affinity estimate (log intensity, higher = more binding, comparable within an allelic series).
Take CCGATCGG: the binding signal with HOXB9 [1] is 8.51 upbm affinity estimate (log intensity, higher = more binding, comparable within an allelic series); in the experiment with HOXB9 [2], 8.53 upbm affinity estimate (log intensity, higher = more binding, comparable within an allelic series); with HOXB9 [3], 8.57 upbm affinity estimate (log intensity, higher = more binding, comparable within an allelic series).
With GGACCTAC, the binding signal is 8.72 upbm affinity estimate (log intensity, higher = more binding, comparable within an allelic series) in the experiment with HOXB9 [1]; 8.47 upbm affinity estimate (log intensity, higher = more binding, comparable within an allelic series) in the experiment with HOXB9 [2]; 8.62 upbm affinity estimate (log intensity, higher = more binding, comparable within an allelic series) with HOXB9 [3].
Consider GCCCTGCC, for which the binding signal is 8.89 upbm affinity estimate (log intensity, higher = more binding, comparable within an allelic series) with SIX6 [4]; 8.78 upbm affinity estimate (log intensity, higher = more binding, comparable within an allelic series) with SIX6 [5]; 8.91 upbm affinity estimate (log intensity, higher = more binding, comparable within an allelic series) with SIX6 [6]; 8.91 upbm affinity estimate (log intensity, higher = more binding, comparable within an allelic series) in the experiment with SIX6 [7]; 8.87 upbm affinity estimate (log intensity, higher = more binding, comparable within an allelic series) with SIX6 [8]; 8.9 upbm affinity estimate (log intensity, higher = more binding, comparable within an allelic series) in the experiment with SIX6 [9]. Besides, the binding signal was 8.84 upbm affinity estimate (log intensity, higher = more binding, comparable within an allelic series) in the experiment with SIX6 [10]; 8.91 upbm affinity estimate (log intensity, higher = more binding, comparable within an allelic series) in the experiment with SIX6 [11]; 6.93 upbm affinity estimate (log intensity, higher = more binding, comparable within an allelic series) with HOXA2 [12]; 9.01 upbm affinity estimate (log intensity, higher = more binding, comparable within an allelic series) in the experiment with SIX6 [13]; 8.99 upbm affinity estimate (log intensity, higher = more binding, comparable within an allelic series) with SIX6 [14]; 10.3 upbm affinity estimate (log intensity, higher = more binding, comparable within an allelic series) with HOXA2 [15]. For the same sequence, the binding signal with SIX6 [16] was 8.94 upbm affinity estimate (log intensity, higher = more binding, comparable within an allelic series); in the experiment with SIX6 [17] it was 8.87 upbm affinity estimate (log intensity, higher = more binding, comparable within an allelic series); in the experiment with SIX6 [18] it was 8.85 upbm affinity estimate (log intensity, higher = more binding, comparable within an allelic series); with HOXA2 [19], 10.4 upbm affinity estimate (log intensity, higher = more binding, comparable within an allelic series); with HOXA2 [20] it was 7.06 upbm affinity estimate (log intensity, higher = more binding, comparable within an allelic series).
As to CTCGGGCC, the binding signal with SIX6 [4] is 9.05 upbm affinity estimate (log intensity, higher = more binding, comparable within an allelic series); in the experiment with SIX6 [5] it was 8.95 upbm affinity estimate (log intensity, higher = more binding, comparable within an allelic series); with SIX6 [6], 9.05 upbm affinity estimate (log intensity, higher = more binding, comparable within an allelic series); with SIX6 [7], 9.01 upbm affinity estimate (log intensity, higher = more binding, comparable within an allelic series); in the experiment with SIX6 [8] it was 8.95 upbm affinity estimate (log intensity, higher = more binding, comparable within an allelic series); in the experiment with SIX6 [9], 9.01 upbm affinity estimate (log intensity, higher = more binding, comparable within an allelic series). Besides, the binding signal is 9.02 upbm affinity estimate (log intensity, higher = more binding, comparable within an allelic series) in the experiment with SIX6 [10]; 9.14 upbm affinity estimate (log intensity, higher = more binding, comparable within an allelic series) with SIX6 [11]; 9.13 upbm affinity estimate (log intensity, higher = more binding, comparable within an allelic series) with SIX6 [13]; 9.09 upbm affinity estimate (log intensity, higher = more binding, comparable within an allelic series) in the experiment with SIX6 [14]; 9.03 upbm affinity estimate (log intensity, higher = more binding, comparable within an allelic series) with SIX6 [16]; 9.02 upbm affinity estimate (log intensity, higher = more binding, comparable within an allelic series) with SIX6 [17]. Besides, the binding signal in the experiment with SIX6 [18] was 9.02 upbm affinity estimate (log intensity, higher = more binding, comparable within an allelic series).
